# Laboratory results taken from the supplement of paper PMC10849652.
# Targets with a hit are over-represented here; the source holds about 8,800 in all. About 0.5% of all pairs of compound and target were hits. Unmarked numbers belong to inactive results.
# What was measured:
# Test in all cases: log2 fold change, soluble protein after heating vs DMSO (PISA); higher = thermal stabilisation; K562 lysate, 10 uM; active = over 0.2 and 3.5 SD of the protein, either way, in both replicates (recomputed)
# nilotinib = compound: Cc1cn(-c2cc(NC(=O)c3ccc(C)c(Nc4nccc(-c5cccnc5)n4)c3)cc(C(F)(F)F)c2)cn1 [nilotinib]
# How it was run: (§1)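 Values give the log-two fold change in thermal stability against solvent controls, from duplicates. Crude K562 extract at 1 mg/mL protein, made by dounce homogenisation in PBS pH 7.4 with 1 mM MgCl2, was treated with 10 μM compound for 30 min. After 3 min heating across 48°C-58°C, aliquots were pooled, adjusted to 0.5% NP-40 at 4°C and centrifuged at 21,000xg for 90 min. The supernatant was measured by TMTpro 16plex LC-MS/MS with channel sums equalised.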
# [1] = compound: Cc1nc(Nc2n[nH]c3c2CN(C(=O)N[C@H](CN(C)C)c2ccccc2)C3(C)C)c2sccc2n1
# How it was run: as §1
# dasatinib = compound: Cc1nc(Nc2ncc(C(=O)Nc3c(C)cccc3Cl)s2)cc(N2CCN(CCO)CC2)n1 [dasatinib]
# How it was run: as §1
# [2] = compound: Cc1ncc(-c2ccnc(Nc3ccc(S(C)(=O)=O)cc3)n2)n1C(C)C
# How it was run: as §1
# [3] = compound: Cn1cc(-c2ccc3c(c2)CCN3C(=O)Cc2cccc(C(F)(F)F)c2)c2c(N)ncnc21
# How it was run: as §1
# quisinostat = compound: Cn1cc(CNCC2CCN(c3ncc(C(=O)NO)cn3)CC2)c2ccccc21 [quisinostat]
# How it was run: as §1
# tipifarnib = compound: Cn1cncc1[C@@](N)(c1ccc(Cl)cc1)c1ccc2c(c1)c(-c1cccc(Cl)c1)cc(=O)n2C [tipifarnib]
# How it was run: as §1
# [4] = compound: NC(=O)Nc1cc(-c2cccc(F)c2)sc1C(=O)N[C@H]1CCCNC1
# How it was run: as §1
# [5] = compound: NC(=O)c1cnc(N[C@@H]2CCCC[C@@H]2N)nc1Nc1cccc(-n2nccn2)c1
# How it was run: as §1
# [6] = compound: NC1(c2ccc(-c3nc4ccn5c(=O)[nH]nc5c4cc3-c3ccccc3)cc2)CCC1
# How it was run: as §1
# [7] = compound: NCC(=O)Nc1ccc(-n2nc(C(F)(F)F)cc2-c2ccc3c(ccc4ccccc43)c2)cc1
# How it was run: as §1
# vorinostat = compound: O=C(CCCCCCC(=O)Nc1ccccc1)NO [vorinostat]
# How it was run: as §1
# silmitasertib = compound: O=C(O)c1ccc2c(c1)nc(Nc1cccc(Cl)c1)c1ccncc12 [silmitasertib]
# How it was run: as §1
# [8] = compound: O=C1NC(=O)C(c2cnc3ccccn23)=C1c1cn2c3c(cc(F)cc13)CN(C(=O)N1CCCCC1)CC2
# How it was run: as §1
# entospletinib = compound: c1cn2cc(-c3ccc4cn[nH]c4c3)nc(Nc3ccc(N4CCOCC4)cc3)c2n1 [entospletinib]
# How it was run: as §1
# Chain of UniProt O95271 (O95271 whole entry, looked up): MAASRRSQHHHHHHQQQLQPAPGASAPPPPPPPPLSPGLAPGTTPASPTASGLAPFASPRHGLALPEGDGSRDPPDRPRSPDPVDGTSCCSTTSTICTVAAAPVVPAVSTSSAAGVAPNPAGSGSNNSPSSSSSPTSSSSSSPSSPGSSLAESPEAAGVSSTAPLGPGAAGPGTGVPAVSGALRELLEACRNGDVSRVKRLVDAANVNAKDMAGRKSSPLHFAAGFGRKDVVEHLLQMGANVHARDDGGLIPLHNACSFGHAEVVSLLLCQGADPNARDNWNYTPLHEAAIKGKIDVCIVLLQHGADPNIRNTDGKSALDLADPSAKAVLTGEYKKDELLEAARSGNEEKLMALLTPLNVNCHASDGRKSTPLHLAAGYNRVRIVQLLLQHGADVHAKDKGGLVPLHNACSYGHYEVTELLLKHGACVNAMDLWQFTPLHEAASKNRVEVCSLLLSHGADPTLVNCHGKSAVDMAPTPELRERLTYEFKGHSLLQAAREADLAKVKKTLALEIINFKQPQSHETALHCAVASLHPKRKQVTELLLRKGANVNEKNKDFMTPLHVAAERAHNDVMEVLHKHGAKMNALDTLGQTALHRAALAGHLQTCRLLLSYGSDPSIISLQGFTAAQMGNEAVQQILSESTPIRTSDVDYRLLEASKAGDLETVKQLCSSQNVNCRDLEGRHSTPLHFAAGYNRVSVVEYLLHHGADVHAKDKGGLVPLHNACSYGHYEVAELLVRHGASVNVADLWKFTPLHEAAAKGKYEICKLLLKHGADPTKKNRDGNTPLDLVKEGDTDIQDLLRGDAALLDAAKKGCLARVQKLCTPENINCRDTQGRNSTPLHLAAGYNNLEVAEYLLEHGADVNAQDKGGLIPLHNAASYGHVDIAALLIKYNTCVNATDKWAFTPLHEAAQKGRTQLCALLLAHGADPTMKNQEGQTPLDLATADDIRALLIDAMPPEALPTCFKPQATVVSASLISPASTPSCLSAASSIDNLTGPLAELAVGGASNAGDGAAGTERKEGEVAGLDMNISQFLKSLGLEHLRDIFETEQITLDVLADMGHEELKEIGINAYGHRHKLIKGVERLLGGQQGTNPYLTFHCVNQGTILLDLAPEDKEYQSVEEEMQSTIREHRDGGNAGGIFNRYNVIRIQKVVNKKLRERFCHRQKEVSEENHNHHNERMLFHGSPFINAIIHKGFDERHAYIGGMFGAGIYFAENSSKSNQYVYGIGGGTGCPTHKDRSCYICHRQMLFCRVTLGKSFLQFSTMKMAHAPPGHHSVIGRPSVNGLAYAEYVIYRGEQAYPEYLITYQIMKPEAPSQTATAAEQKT
# Chain of UniProt Q14258 (Q14258 whole entry, looked up): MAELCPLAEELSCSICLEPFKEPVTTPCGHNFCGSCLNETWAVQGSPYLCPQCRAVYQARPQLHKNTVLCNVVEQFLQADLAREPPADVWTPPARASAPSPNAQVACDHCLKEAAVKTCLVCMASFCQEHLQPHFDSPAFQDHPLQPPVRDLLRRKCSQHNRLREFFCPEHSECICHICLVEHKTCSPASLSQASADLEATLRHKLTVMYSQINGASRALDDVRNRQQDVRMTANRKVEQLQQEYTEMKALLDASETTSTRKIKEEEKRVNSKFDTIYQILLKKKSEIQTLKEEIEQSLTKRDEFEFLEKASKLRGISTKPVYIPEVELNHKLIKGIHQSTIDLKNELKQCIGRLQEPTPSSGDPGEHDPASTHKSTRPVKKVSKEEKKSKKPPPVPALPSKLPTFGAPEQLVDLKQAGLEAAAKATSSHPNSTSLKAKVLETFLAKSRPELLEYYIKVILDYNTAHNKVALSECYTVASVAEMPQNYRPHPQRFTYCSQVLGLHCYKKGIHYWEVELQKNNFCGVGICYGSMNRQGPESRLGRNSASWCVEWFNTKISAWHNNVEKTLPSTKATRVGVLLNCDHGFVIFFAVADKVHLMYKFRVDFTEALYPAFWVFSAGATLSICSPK
# Chain of UniProt Q6PGP7 (Q6PGP7 whole entry, looked up): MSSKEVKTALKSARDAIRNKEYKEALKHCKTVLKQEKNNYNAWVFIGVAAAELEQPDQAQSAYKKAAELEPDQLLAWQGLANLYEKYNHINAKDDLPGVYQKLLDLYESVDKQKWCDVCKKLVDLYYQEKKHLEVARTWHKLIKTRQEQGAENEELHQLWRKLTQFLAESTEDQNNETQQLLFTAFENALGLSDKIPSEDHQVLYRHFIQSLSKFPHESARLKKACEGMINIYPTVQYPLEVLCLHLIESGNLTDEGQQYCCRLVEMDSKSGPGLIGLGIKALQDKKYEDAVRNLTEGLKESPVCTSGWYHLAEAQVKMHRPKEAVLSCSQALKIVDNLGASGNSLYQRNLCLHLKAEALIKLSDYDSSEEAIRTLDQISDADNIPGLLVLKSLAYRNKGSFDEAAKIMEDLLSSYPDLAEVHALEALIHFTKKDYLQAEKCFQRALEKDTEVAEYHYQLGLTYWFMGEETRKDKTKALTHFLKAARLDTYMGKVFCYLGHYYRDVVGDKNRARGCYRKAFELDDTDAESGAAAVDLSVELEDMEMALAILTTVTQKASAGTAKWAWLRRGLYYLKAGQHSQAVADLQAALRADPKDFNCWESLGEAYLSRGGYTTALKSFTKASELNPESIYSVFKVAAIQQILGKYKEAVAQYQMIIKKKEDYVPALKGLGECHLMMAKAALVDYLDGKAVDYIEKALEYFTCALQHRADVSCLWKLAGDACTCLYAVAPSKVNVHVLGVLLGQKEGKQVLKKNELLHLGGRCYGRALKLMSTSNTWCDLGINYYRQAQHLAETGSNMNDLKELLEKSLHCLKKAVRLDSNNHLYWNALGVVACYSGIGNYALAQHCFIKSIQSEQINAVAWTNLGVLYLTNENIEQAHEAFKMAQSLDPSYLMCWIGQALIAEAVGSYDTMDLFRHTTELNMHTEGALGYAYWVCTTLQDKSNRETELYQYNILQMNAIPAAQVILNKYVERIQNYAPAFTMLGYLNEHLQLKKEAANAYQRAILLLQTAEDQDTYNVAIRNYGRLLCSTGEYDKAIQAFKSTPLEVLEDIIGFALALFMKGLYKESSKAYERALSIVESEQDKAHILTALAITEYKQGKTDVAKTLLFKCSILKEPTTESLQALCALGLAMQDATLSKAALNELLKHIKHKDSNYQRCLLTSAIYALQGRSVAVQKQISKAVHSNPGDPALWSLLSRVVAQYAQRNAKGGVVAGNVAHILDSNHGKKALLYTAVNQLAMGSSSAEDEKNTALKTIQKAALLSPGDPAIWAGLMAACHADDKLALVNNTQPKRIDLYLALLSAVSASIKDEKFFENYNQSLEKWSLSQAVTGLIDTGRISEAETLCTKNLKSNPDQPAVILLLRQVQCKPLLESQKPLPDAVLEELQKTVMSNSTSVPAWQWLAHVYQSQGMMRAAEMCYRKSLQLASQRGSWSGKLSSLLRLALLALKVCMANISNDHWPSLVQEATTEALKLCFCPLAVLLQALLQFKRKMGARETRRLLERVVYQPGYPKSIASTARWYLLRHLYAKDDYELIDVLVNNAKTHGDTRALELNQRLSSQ
# Chain of UniProt O14933 (O14933 whole entry, looked up): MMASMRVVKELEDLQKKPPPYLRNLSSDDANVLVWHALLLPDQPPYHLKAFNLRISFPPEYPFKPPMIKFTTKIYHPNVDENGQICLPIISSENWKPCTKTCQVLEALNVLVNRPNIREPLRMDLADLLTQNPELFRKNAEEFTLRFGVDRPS
# Chain of UniProt P17480 (P17480 whole entry, looked up): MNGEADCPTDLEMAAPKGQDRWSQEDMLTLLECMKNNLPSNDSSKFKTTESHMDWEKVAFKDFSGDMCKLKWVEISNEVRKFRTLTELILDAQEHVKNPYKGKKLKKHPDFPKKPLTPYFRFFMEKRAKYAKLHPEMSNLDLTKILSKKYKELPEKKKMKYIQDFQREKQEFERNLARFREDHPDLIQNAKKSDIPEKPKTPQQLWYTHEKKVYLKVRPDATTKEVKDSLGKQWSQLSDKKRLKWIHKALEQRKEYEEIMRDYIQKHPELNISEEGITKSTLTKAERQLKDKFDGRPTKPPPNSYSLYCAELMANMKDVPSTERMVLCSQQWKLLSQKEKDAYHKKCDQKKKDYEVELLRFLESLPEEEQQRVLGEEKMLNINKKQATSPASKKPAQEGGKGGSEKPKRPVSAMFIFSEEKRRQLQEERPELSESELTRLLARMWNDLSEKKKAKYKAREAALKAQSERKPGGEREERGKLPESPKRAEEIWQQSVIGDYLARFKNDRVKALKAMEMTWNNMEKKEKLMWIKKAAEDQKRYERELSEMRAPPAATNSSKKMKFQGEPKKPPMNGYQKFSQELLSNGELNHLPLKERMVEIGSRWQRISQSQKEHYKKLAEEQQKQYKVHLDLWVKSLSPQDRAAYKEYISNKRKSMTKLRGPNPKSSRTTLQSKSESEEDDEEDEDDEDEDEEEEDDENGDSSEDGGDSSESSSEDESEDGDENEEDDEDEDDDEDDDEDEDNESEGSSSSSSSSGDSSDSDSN
# Chain of UniProt P09493 (P09493 whole entry, looked up): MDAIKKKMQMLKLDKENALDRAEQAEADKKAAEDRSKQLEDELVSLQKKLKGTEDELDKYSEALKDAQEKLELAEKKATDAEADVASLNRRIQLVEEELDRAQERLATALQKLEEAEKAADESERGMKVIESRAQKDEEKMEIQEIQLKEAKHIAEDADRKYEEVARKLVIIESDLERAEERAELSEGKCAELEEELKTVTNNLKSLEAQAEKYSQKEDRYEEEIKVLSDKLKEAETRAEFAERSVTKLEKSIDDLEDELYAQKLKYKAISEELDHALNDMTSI
# Chain of UniProt P67936 (P67936 whole entry, looked up): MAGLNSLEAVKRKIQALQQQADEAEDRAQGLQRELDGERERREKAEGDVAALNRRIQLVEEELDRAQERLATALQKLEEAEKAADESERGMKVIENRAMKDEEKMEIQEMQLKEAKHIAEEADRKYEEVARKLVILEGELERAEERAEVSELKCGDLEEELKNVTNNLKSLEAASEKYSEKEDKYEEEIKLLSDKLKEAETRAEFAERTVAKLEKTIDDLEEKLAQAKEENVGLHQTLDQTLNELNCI
Target,log2 fold change (nilotinib),log2 fold change [1],log2 fold change (dasatinib),log2 fold change [2],log2 fold change [3],log2 fold change (quisinostat),log2 fold change (tipifarnib),log2 fold change [4],log2 fold change [5],log2 fold change [6],log2 fold change [7],log2 fold change (vorinostat),log2 fold change (silmitasertib),log2 fold change [8],log2 fold change (entospletinib)
TRADD (UniProt Q15628),0.009,-0.02,0.065,-0.013,-0.002,-0.018,0.053,0.044,0.01,0.041,0.034,-0.284,0.021,-0.029,0.059
TNKS (UniProt O95271),-0.053,-0.016,0.081,0.04,-0.051,-0.021,0.103,0.032,0.088,0.028,-0.009,-0.1,0.06,-0.001,-0.085
TNPO3 (UniProt Q9Y5L0),-0.016,0.017,0,0.003,0.009,-0.001,0.001,-0.002,-0.016,-0.01,0.017,-0.317 (active),0.015,0.009,0.022
TDRD3 isoform 3 (UniProt Q9H7E2),0.261,-0.04,0.033,0.17,0.01,-0.023,-0.152,0.042,0.014,0.064,0.23,-0.016,-0.03,0.008,-0.041
UBE2L6 (UniProt O14933),0.038,-0.139,-0.018,0.036,-0.055,0.024,0.043,-0.032,-0.002,-0.096,-0.071,-0.477 (active),0.037,0,-0.011
TUBA3C (UniProt P0DPH7),-0.009,-0.029,-0.018,-0.001,-0.05,-0.098,-0.025,0.05,0.022,0.005,0,-0.913 (active),0.017,-0.008,-0.007
TBL3 (UniProt Q12788),-0.009,0.025,-0.013,0.016,0.011,-0.046,0.008,0.056,-0.032,-0.052,0.015,-0.263 (active),-0.011,-0.001,-0.023
TRMT2A (UniProt Q8IZ69),-0.034,-0.011,-0.018,-0.011,0.013,-0.023,-0.007,0.016,-0.002,-0.012,-0.012,-0.366 (active),0.034,-0.007,0.002
TFIP11 (UniProt Q9UBB9),0.004,0.003,-0.059,0.035,0.01,-0.067,-0.005,0.048,0,-0.004,-0.001,-0.06,0.013,0.001,0.067
TPM4 (UniProt P67936),0.028,-0.068,0.058,-0.028,-0.01,0,-0.004,-0.054,0.007,-0.029,-0.001,0.166,-0.018,-0.023,0.048
TPM3 isoform 2 (UniProt P06753),-0.048,0.019,0.012,-0.005,0.014,0.14,0.06,-0.024,-0.003,0.047,-0.032,0.048,0.011,-0.047,-0.029
TRIM25 (UniProt Q14258),0.014,0.027,-0.003,-0.001,-0.002,0.002,-0.001,-0.001,-0.019,0.023,0.013,-0.59 (active),-0.046,-0.018,0.011
TDRKH (UniProt Q9Y2W6),-0.01,-0.077,-0.059,0.018,0.028,-0.087,-0.048,0.041,0.003,0.067,-0.031,-0.223,0.024,-0.052,0.056
TJP1 isoform 2 (UniProt Q07157),-0.003,0.004,0.036,0.006,-0.013,-0.011,-0.005,-0.019,0.022,-0.041,0.029,0.041,-0.035,-0.023,-0.043
TRIM23 (UniProt P36406),0.107,-0.004,-0.005,-0.046,0.136,-0.044,0.023,0.005,0.072,0.037,0.064,0.073,-0.03,-0.02,-0.032
TTC37 (UniProt Q6PGP7),0.03,-0.001,-0.163,0.013,-0.085,-0.408 (active),-0.012,0.065,0.005,-0.087,0.136,0.153,0.03,0.046,–
TPM1 isoform 4 (UniProt P09493),0.02,0,0.004,-0.031,0.004,0.023,-0.008,-0.016,-0.018,-0.019,-0.053,0.052,-0.03,-0.041,0.006
TOPBP1 (UniProt Q92547),0.013,-0.056,0.003,0.006,0.02,-0.018,0.049,-0.002,0.039,-0.007,0.032,-0.387 (active),0.019,-0.074,0.028
TPP2 (UniProt Q5VZU9),0.066,0.035,-0.194,-0.015,0.036,0.084,-0.001,0.107,-0.006,-0.039,-0.125,-0.173,0.044,0.002,0.109
UBTF (UniProt P17480),0.001,0.031,-0.021,-0.039,0.004,0,0.015,0.044,-0.01,-0.042,-0.045,-0.315 (active),0.044,-0.012,0.032
TTC5 (UniProt Q8N0Z6),0.012,-0.064,0,-0.016,0.047,-0.084,0.01,0,-0.007,0.001,-0.003,-0.257 (active),-0.029,-0.018,0.051
